Reference: the supplement of paper PMC8728848
The entries come from a sample that favours the strongest signals as a whole.

Columns and labels:
Experiment in all cases: glycan array binding signal (z-score within array); higher = stronger binding
Settings in all cases: glycan notation: IUPAC condensed, linker removed
Fuc(a1-2)Gal(b1-3)GlcNAc = target: Fuc(a1-2)Gal(b1-3)GlcNAc
Procedure, shortened: (§1)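 Glycan array data were curated from 3228 arrays in the Consortium for Functional Glycomics database and kept only where the protein sequence was available. Glycan names were converted to IUPAC-condensed notation, and columns mapping to the same glycan were averaged. The binding signal is a within-array Z-score, averaged across arrays of the same protein sequence at different concentrations or buffers and across linkers. Negative Z-scores can be read as non-binding.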

[1] = target: Fuc(a1-2)Gal(b1-4)GlcNAc(b1-3)Gal(b1-4)GlcNAc
Procedure, shortened: as §1

[2] = target: Fuc(a1-2)[Gal(a1-3)]Gal(b1-4)Glc
Procedure, shortened: as §1

[3] = target: Fuc(a1-2)[GalNAc(a1-3)]Gal(b1-4)GlcNAc(b1-3)Gal(b1-4)GlcNAc
Procedure, shortened: as §1

[4] = target: Fuc(a1-2)[GalNAc(a1-4)]Gal(b1-4)GlcNAc
Procedure, shortened: as §1

Gal(a1-2)Gal = target: Gal(a1-2)Gal
Procedure, shortened: as §1

[5] = target: Gal(a1-3)Gal(b1-4)[Fuc(a1-3)]GlcNAc(b1-2)Man(a1-3)[Gal(a1-3)Gal(b1-4)[Fuc(a1-3)]GlcNAc(b1-2)Man(a1-6)]Man(b1-4)GlcNAc(b1-4)GlcNAc
Procedure, shortened: as §1

[6] = target: Gal(b1-3)[Fuc(a1-4)]GlcNAc(b1-2)Man(a1-3)[Gal(b1-3)[Fuc(a1-4)]GlcNAc(b1-2)Man(a1-6)]Man(b1-4)GlcNAc(b1-4)[Fuc(a1-6)]GlcNAc
Procedure, shortened: as §1

[7] = target: Gal(b1-4)GalNAc(a1-3)[Fuc(a1-2)]Gal(b1-4)GlcNAc
Procedure, shortened: as §1

Gal(b1-4)Glc6S = target: Gal(b1-4)Glc6S
Procedure, shortened: as §1

[8] = target: Gal(b1-4)GlcNAc(b1-2)Man(a1-3)[Man(a1-6)]Man(b1-4)GlcNAc(b1-4)GlcNAc
Procedure, shortened: as §1

[9] = target: Gal(b1-4)GlcNAc(b1-2)Man(a1-6)Man(b1-4)GlcNAc(b1-4)GlcNAc
Procedure, shortened: as §1

[10] = target: Gal(b1-4)GlcNAc(b1-3)Gal(b1-4)GlcNAc(b1-3)Gal(b1-4)GlcNAc
Procedure, shortened: as §1

[11] = target: Gal(b1-4)GlcNAc(b1-6)Gal(b1-4)GlcNAc(b1-6)GalNAc
Procedure, shortened: as §1

Gal3S(b1-4)Glc6S = target: Gal3S(b1-4)Glc6S
Procedure, shortened: as §1

Gal3S(b1-4)GlcNAc6S = target: Gal3S(b1-4)GlcNAc6S
Procedure, shortened: as §1

GalNAc(a1-3)GalNAc = target: GalNAc(a1-3)GalNAc
Procedure, shortened: as §1

GalNAc(b1-3)Gal = target: GalNAc(b1-3)Gal
Procedure, shortened: as §1

GalNAc(b1-3)GalNAc = target: GalNAc(b1-3)GalNAc
Procedure, shortened: as §1

[12] = target: GlcNAc(b1-3)Gal(b1-4)GlcNAc(b1-3)Gal(b1-4)GlcNAc
Procedure, shortened: as §1

[13] = target: GlcNAc(b1-4)GlcNAc(b1-4)GlcNAc
Procedure, shortened: as §1

[14] = target: Man(a1-2)Man(a1-2)Man(a1-6)[Man(a1-3)]Man
Procedure, shortened: as §1

[15] = target: Man(a1-2)Man(a1-3)[Man(a1-2)Man(a1-6)]Man
Procedure, shortened: as §1

[16] = target: Man(a1-2)Man(a1-3)[Man(a1-6)]Man(a1-6)[Man(a1-2)Man(a1-3)]Man(b1-4)GlcNAc(b1-4)GlcNAc
Procedure, shortened: as §1

[17] = target: Man(a1-2)Man(a1-6)[Man(a1-3)]Man(a1-6)[Man(a1-2)Man(a1-2)Man(a1-3)]Man(b1-4)GlcNAc(b1-4)GlcNAc
Procedure, shortened: as §1

[18] = target: Man(a1-3)[Man(a1-6)]Man(a1-6)[Man(a1-2)Man(a1-3)]Man(b1-4)GlcNAc(b1-4)GlcNAc
Procedure, shortened: as §1

[19] = target: Man(a1-3)[Man(a1-6)]Man(a1-6)[Man(a1-3)]Man(b1-4)GlcNAc(b1-4)GlcNAc
Procedure, shortened: as §1

[20] = target: Man(a1-3)[Man(a1-6)]Man(b1-4)GlcNAc(b1-4)GlcNAc
Procedure, shortened: as §1

[21] = target: Neu5Ac(a2-3)Gal(b1-3)[Fuc(a1-4)]GlcNAc(b1-3)Gal(b1-3)[Fuc(a1-4)]GlcNAc
Procedure, shortened: as §1

[22] = target: Neu5Ac(a2-3)Gal(b1-3)[Neu5Ac(a2-6)]GalNAc
Procedure, shortened: as §1

[23] = target: Neu5Ac(a2-3)Gal(b1-4)[Fuc(a1-3)]GlcNAc(b1-6)[Gal(b1-3)]GalNAc
Procedure, shortened: as §1

[24] = target: Neu5Ac(a2-3)Gal(b1-4)[Fuc(a1-3)]GlcNAc(b1-6)[Neu5Ac(a2-3)Gal(b1-3)]GalNAc
Procedure, shortened: as §1

[25] = target: Neu5Ac(a2-3)Gal6S(b1-4)GlcNAc
Procedure, shortened: as §1

[26] = target: Neu5Ac(a2-8)Neu5Ac(a2-3)[GalNAc(b1-4)]Gal(b1-4)Glc
Procedure, shortened: as §1

[27] = target: Neu5Ac(a2-8)Neu5Ac(a2-8)Neu5Ac(a2-3)Gal(b1-4)Glc
Procedure, shortened: as §1

[28] = target: Fuc(a1-3)[Gal(b1-4)]GlcNAc(b1-4)Gal(b1-4)[Fuc(a1-3)]GlcNAc
Procedure, shortened: as §1

[29] = target: Gal(b1-3)GlcNAc(b1-3)Gal(b1-4)Glc
Procedure, shortened: as §1

[30] = target: Gal(b1-3)GlcNAc(b1-3)Gal(b1-4)GlcNAc
Procedure, shortened: as §1

[31] = target: Gal(b1-3)[Fuc(a1-4)]GlcNAc
Procedure, shortened: as §1

[32] = target: Gal(b1-3)[Neu5Ac(a2-6)]GalNAc
Procedure, shortened: as §1

[33] = target: Gal(b1-3)[Neu5Ac(a2-6)]GlcNAc(b1-6)Gal(b1-4)Glc
Procedure, shortened: as §1

[34] = target: Gal(b1-3)[Neu5Ac(b2-6)]GalNAc
Procedure, shortened: as §1

Gal6S(b1-4)Glc = target: Gal6S(b1-4)Glc
Procedure, shortened: as §1

Glc(a1-6)Glc(a1-6)Glc = target: Glc(a1-6)Glc(a1-6)Glc
Procedure, shortened: as §1

Glc(b1-6)Glc = target: Glc(b1-6)Glc
Procedure, shortened: as §1

[35] = target: GlcNAc(b1-2)Man(a1-3)[GlcNAc(b1-2)Man(a1-6)]Man(b1-4)GlcNAc(b1-4)GlcNAc
Procedure, shortened: as §1

[36] = target: Neu5Ac(a2-3)Gal(b1-4)GlcNAc(b1-3)Gal(b1-4)GlcNAc
Procedure, shortened: as §1

[37] = target: Neu5Ac(a2-3)Gal(b1-4)[Fuc(a1-3)]GlcNAc(b1-3)Gal(b1-4)[Fuc(a1-3)]GlcNAc(b1-3)Gal(b1-4)[Fuc(a1-3)]GlcNAc
Procedure, shortened: as §1

[38] = target: Neu5Ac(a2-6)GalNAc(b1-4)GlcNAc
Procedure, shortened: as §1

[39] = target: Neu5Ac(a2-8)Neu5Ac(a2-8)Neu5Ac(a2-8)Neu5Ac(a2-3)[GalNAc(b1-4)]Gal(b1-4)Glc
Procedure, shortened: as §1

B1: PP2A1 (Arabidopsis thaliana) (protein)
chain: MFRNQDSKYLIPVQKEAPPVTTLPMKASTVKSPHNCEAILRDADPPISLSSVNLSEQLRSGVFLKPKKQIKYWVDERNSNCFMLFAKNLSITWSDDVNYWTWFTEKESPNENVEAVGLKNVCWLDITGKFDTRNLTPGIVYEVVFKVKLEDPAYGWDTPVNLKLVLPNGKEKPQEKKVSLRELPRYKWVDVRVGEFVPEKSAAGEITFSMYEHAAGVWKKGLSLKGVAIRPKQHHHHHH
Fuc(a1-2)Gal(b1-3)GlcNAc
  glycan array binding signal (z-score): -0.319
[1]
  glycan array binding signal (z-score): -0.347
[2]
  glycan array binding signal (z-score): -0.572
[3]
  glycan array binding signal (z-score): -0.018
[4]
  glycan array binding signal (z-score): -0.398
Gal(a1-2)Gal
  glycan array binding signal (z-score): -0.291
[5]
  glycan array binding signal (z-score): -0.011
[6]
  glycan array binding signal (z-score): 1.34
[7]
  glycan array binding signal (z-score): -0.498
Gal(b1-4)Glc6S
  glycan array binding signal (z-score): 0.116
[8]
  glycan array binding signal (z-score): 2.93
[9]
  glycan array binding signal (z-score): 0.362
[10]
  glycan array binding signal (z-score): -0.223
[11]
  glycan array binding signal (z-score): 0.051
Gal3S(b1-4)Glc6S
  glycan array binding signal (z-score): 0.405
Gal3S(b1-4)GlcNAc6S
  glycan array binding signal (z-score): 0.165
GalNAc(a1-3)GalNAc
  glycan array binding signal (z-score): -0.698
GalNAc(b1-3)Gal
  glycan array binding signal (z-score): -0.293
GalNAc(b1-3)GalNAc
  glycan array binding signal (z-score): -0.497
[12]
  glycan array binding signal (z-score): -0.708
[13]
  glycan array binding signal (z-score): 2.52
[14]
  glycan array binding signal (z-score): 0.03
[15]
  glycan array binding signal (z-score): 0.174
[16]
  glycan array binding signal (z-score): 3.07
[17]
  glycan array binding signal (z-score): 2.69
[18]
  glycan array binding signal (z-score): 2.97
[19]
  glycan array binding signal (z-score): 3.55
[20]
  glycan array binding signal (z-score): 2.85
[21]
  glycan array binding signal (z-score): 0.594
[22]
  glycan array binding signal (z-score): 0.432
[23]
  glycan array binding signal (z-score): -0.268
[24]
  glycan array binding signal (z-score): -0.091
[25]
  glycan array binding signal (z-score): 0.07
[26]
  glycan array binding signal (z-score): 0.265
[27]
  glycan array binding signal (z-score): 0.006

B2: LKPARMA (Neurospora crassa) (protein)
chain: MSFHVTAEDARRIEVRDNRTILFARLRREDGEWNDASYELDQIIGNNDGHFQWGGGQNFTETAEDIRFHPKEGAAEQPILRARLRDCNGEFHDRDVNLTEIVENVNGEFQAKF
Fuc(a1-2)Gal(b1-3)GlcNAc
  glycan array binding signal (z-score): -0.25
[28]
  glycan array binding signal (z-score): -0.077
[29]
  glycan array binding signal (z-score): 4.93
[30]
  glycan array binding signal (z-score): -0.249
[31]
  glycan array binding signal (z-score): -0.251
[32]
  glycan array binding signal (z-score): -0.234
[33]
  glycan array binding signal (z-score): 5.09
[34]
  glycan array binding signal (z-score): -0.251
[7]
  glycan array binding signal (z-score): -0.149
[11]
  glycan array binding signal (z-score): -0.252
Gal6S(b1-4)Glc
  glycan array binding signal (z-score): -0.252
Glc(a1-6)Glc(a1-6)Glc
  glycan array binding signal (z-score): 7.12
Glc(b1-6)Glc
  glycan array binding signal (z-score): 6.76
[35]
  glycan array binding signal (z-score): -0.251
[36]
  glycan array binding signal (z-score): -0.235
[37]
  glycan array binding signal (z-score): -0.212
[38]
  glycan array binding signal (z-score): -0.252
[39]
  glycan array binding signal (z-score): -0.248
